Details in all cases: mRNA level, 48 h; actives raise or lower the signal
Read-out in test [1]: Bcl-2 (BID) gene, BID (gene 637)
Nature of the test: LTEA_HepaRG_BID: Life Technologies and Expression Analysis (LTEA) Assay for Bcl-2 (BID) gene using HepaRG (AID 2283476). The essentials:
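Gene expression by qRT-PCR in HepaRG cells after 48 h exposure, duplicate wells, eight half-log concentrations topping at 100 uM in 0.5% DMSO. Normalized to ACTB, GAPDH, POLR2A; bidirectional fitting relative to DMSO.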

Read-out in test [2]: Caspase-3 (Homo sapiens) (UniProt P42574)
Nature of the test: LTEA_HepaRG_CASP3: Life Technologies and Expression Analysis (LTEA) Assay for cysteine-aspartic acid protease (CASP3) using HepaRG (AID 2283477). The essentials: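 In HepaRG liver cells dosed for 48 h at up to 100 uM (eight-point, duplicate), CASP3 expression changes are scored by qRT-PCR. Activity is fitted in both directions with 0.5% DMSO as baseline.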

Read-out in test [3]: Cytochrome P450 (CYP24A1), CYP24A1 (gene 1591)
Kind of test: LTEA_HepaRG_CYP24A1: Life Technologies and Expression Analysis (LTEA) Assay for Cytochrome P450 (CYP24A1) using HepaRG (AID 2283478). The essentials: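 Human liver HepaRG cultures receive each chemical for 48 h across an eight-point half-log series topping at 100 uM in 0.5% DMSO. Induction or suppression of CYP24A1 mRNA is scored relative to vehicle after housekeeping-gene normalization.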

Read-out in test [4]: Cytochrome P450 (CYP1A2), CYP1A2 (gene 1544)
Kind of test: LTEA_HepaRG_CYP1A2: Life Technologies and Expression Analysis (LTEA) Assay for Cytochrome P450 (CYP1A2) using HepaRG (AID 2283479). The method, boiled down: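 Assesses CYP1A2 mRNA in human HepaRG liver cells after 48 h chemical exposure at up to 100 uM. Values come from qRT-PCR with bidirectional curve fitting relative to DMSO.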

Read-out in test [5]: cysteine-aspartic acid protease (CASP8), CASP8 (gene 841)
Nature of the test: LTEA_HepaRG_CASP8: Life Technologies and Expression Analysis (LTEA) Assay for cysteine-aspartic acid protease (CASP8) using HepaRG (AID 2283480). The method, boiled down: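 Differentiated HepaRG cells in serum-free induction medium, 48 h exposure, eight-point half-log series from 100 uM in 0.5% DMSO, duplicates. CASP8 mRNA by qRT-PCR, normalized to ACTB, GAPDH, POLR2A; bidirectional fit versus DMSO.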

Read-out in test [6]: Cytochrome P450 (CYP2B6), CYP2B6 (gene 1555)
Nature of the test: LTEA_HepaRG_CYP2B6: Life Technologies and Expression Analysis (LTEA) Assay for Cytochrome P450 (CYP2B6) using HepaRG (AID 2283481). The essentials:
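Using 48 h treatment of HepaRG cells in serum-free induction medium, concentrations spanned half-log steps from 100 uM in 0.5% DMSO vehicle. CYP2B6 mRNA induction or loss is scored by qRT-PCR against DMSO.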

Read-out in test [7]: Cytochrome P450 2C19 (Homo sapiens) (UniProt P33261)
Kind of test: LTEA_HepaRG_CYP2C19: Life Technologies and Expression Analysis (LTEA) Assay for CYP2C19 using HepaRG (AID 2283482). The essentials: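 Human HepaRG liver cells received test chemicals for 48 h (highest 100 uM, half-log dilutions in 0.5% DMSO). CYP2C19 mRNA induction or loss is read by multiplexed qRT-PCR and fitted in both directions versus vehicle.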

Read-out in test [8]: CYP2C8 (gene 1558)
Kind of test: LTEA_HepaRG_CYP2C8: Life Technologies and Expression Analysis (LTEA) Assay for CYP2C8 using HepaRG (AID 2283483). The essentials:
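Differentiated HepaRG cells in serum-free induction medium exposed 48 h in duplicate to 8 half-log concentrations from 100 uM in 0.5% DMSO. CYP2C8 mRNA by qRT-PCR normalized to ACTB, GAPDH, POLR2A; bidirectional fit versus DMSO.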

Read-out in test [9]: CYP2E1 (gene 1571)
Nature of the test: LTEA_HepaRG_CYP2E1: Life Technologies and Expression Analysis (LTEA) Assay for CYP2E1 using HepaRG (AID 2283485). The essentials:
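HepaRG cells, plated 48 h, then exposed 48 h in serum-free induction medium to eight half-log concentrations from 100 uM in 0.5% DMSO, duplicate. CYP2E1 mRNA by qRT-PCR, normalized to ACTB/GAPDH/POLR2A; bidirectional fit versus DMSO.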

Read-out in test [10]: CYP4A11 (gene 1579)
Nature of the test: LTEA_HepaRG_CYP4A11: Life Technologies and Expression Analysis (LTEA) Assay for CYP4A11 using HepaRG (AID 2283486). The method, boiled down:
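Readout is CYP4A11 mRNA induction or suppression (qRT-PCR, ACTB/GAPDH/POLR2A normalization) in human HepaRG cells after 48 h chemical treatment, concentrations to 100 uM in 0.5% DMSO, fitted bidirectionally against vehicle.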

Read-out in test [11]: Cytochrome P450 3A4 (Homo sapiens) (UniProt P08684)
Nature of the test: LTEA_HepaRG_CYP3A4: Life Technologies and Expression Analysis (LTEA) Assay for CYP3A4 using HepaRG (AID 2283487). The method, boiled down: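 HepaRG, 48 h exposure, 8-pt CRC from 100 uM (half-log), 0.5% DMSO, duplicates; serum-free induction medium. Readout: CYP3A4 mRNA, qRT-PCR, ACTB/GAPDH/POLR2A normalization. Bidirectional fit vs DMSO.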

Read-out in test [12]: DNA damage-inducible transcript 3 (DDIT3), DDIT3 (gene 1649)
Kind of test: LTEA_HepaRG_DDIT3: Life Technologies and Expression Analysis (LTEA) Assay for DNA damage-inducible transcript 3 (DDIT3) using HepaRG (AID 2283488). The method, boiled down: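 HepaRG cells, 48 h after plating, exposed 48 h in serum-free induction medium to 8 half-log concentrations up to 100 uM in 0.5% DMSO, in duplicate. DDIT3 mRNA measured by TaqMan qRT-PCR, normalized to ACTB, GAPDH and POLR2A. Fitted bidirectionally against DMSO.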

Read-out in test [13]: Pro-epidermal growth factor (Homo sapiens) (UniProt P01133)
Kind of test: LTEA_HepaRG_EGF: Life Technologies and Expression Analysis (LTEA) Assay for Epidermal growth factor (EGF) using HepaRG (AID 2283489). The method, boiled down: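 EGF expression changes in human HepaRG cells are scored by bidirectional fitting relative to 0.5% DMSO controls. Chemicals are tested at eight half-log concentrations up to 100 uM for 48 h in serum-free induction medium.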

Read-out in test [14]: Early growth response protein 1 (EGR1) transcription factor, EGR1 (gene 1958)
Nature of the test: LTEA_HepaRG_EGR1: Life Technologies and Expression Analysis (LTEA) Assay for Early growth response protein 1 (EGR1) transcription factor using HepaRG (AID 2283490). The method, boiled down:
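Differentiated HepaRG cells in serum-free induction medium exposed 48 hours, duplicate, to 8 half-log concentrations up to 100 uM in 0.5% DMSO. EGR1 mRNA measured by TaqMan qRT-PCR, normalized to ACTB, GAPDH, POLR2A; bidirectional fit versus DMSO.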

Read-out in test [15]: Ezrin (EZR), EZR (gene 7430)
Nature of the test: LTEA_HepaRG_EZR: Life Technologies and Expression Analysis (LTEA) Assay for Ezrin (EZR) using HepaRG (AID 2283491). The method, boiled down: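 Read-out is EZR transcript level by qRT-PCR, normalized to three housekeeping genes and fitted bidirectionally against the DMSO control. Human HepaRG cells received test chemicals for 48 h at eight half-log concentrations up to 100 uM in 0.5% DMSO.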

Read-out in test [16]: Cytochrome P450 3A7 (Homo sapiens) (UniProt P24462)
Nature of the test: LTEA_HepaRG_CYP3A7: Life Technologies and Expression Analysis (LTEA) Assay for CYP3A7 using HepaRG (AID 2283492). The method, boiled down:
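Cells were thawed, plated, cultured 48 h, then treated for a further 48 h with chemicals (eight-point half-log series from 100 uM, 0.5% DMSO). RNA was isolated and CYP3A7 expression quantified by qRT-PCR normalised to ACTB, GAPDH and POLR2A.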

Read-out in test [17]: CYP3A5 (gene 1577)
Nature of the test: LTEA_HepaRG_CYP3A5: Life Technologies and Expression Analysis (LTEA) Assay for CYP3A5 using HepaRG (AID 2283493). The essentials:
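HepaRG cells, plated 48 h then in serum-free induction medium, dosed in duplicate for 48 h with eight half-log concentrations up to 100 uM in 0.5% DMSO. Gene mRNA by Fluidigm TaqMan qRT-PCR, normalized to ACTB, GAPDH, POLR2A.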

Read-out in test [18]: Cytochrome P450 4A22 (Homo sapiens) (UniProt Q5TCH4)
Nature of the test: LTEA_HepaRG_CYP4A22: Life Technologies and Expression Analysis (LTEA) Assay for Cytochrome P450 4A22 (CYP4A22) using HepaRG (AID 2283495). The essentials:
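Cryopreserved HepaRG cells, plated and cultured 48 h, then switched to serum-free induction medium and treated 48 h (duplicates, up to 100 uM, half-log steps, 0.5% DMSO). Expression change of CYP4A22 was fitted bidirectionally against vehicle.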

Read-out in test [19]: Fatty Acid-Binding Protein 1 (FABP1), FABP1 (gene 2168)
Kind of test: LTEA_HepaRG_FABP1: Life Technologies and Expression Analysis (LTEA) Assay for Fatty Acid-Binding Protein 1 (FABP1) using HepaRG (AID 2283494). The method, boiled down: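 Differentiated human HepaRG cells exposed 48 h in serum-free induction medium to eight half-log concentrations up to 100 uM (0.5% DMSO), duplicate. FABP1 mRNA by qRT-PCR, normalised to ACTB, GAPDH, POLR2A; bidirectional fitting against DMSO.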

Calls of active or inactive are those of the source. Rule for the calls: active = hit-call score of the fitted dose curve at least 0.9, where 1 is the maximum; inactive = score below 0.9.

Cytochrome P450 2C19 (Homo sapiens), sequence (P33261 whole entry, looked up): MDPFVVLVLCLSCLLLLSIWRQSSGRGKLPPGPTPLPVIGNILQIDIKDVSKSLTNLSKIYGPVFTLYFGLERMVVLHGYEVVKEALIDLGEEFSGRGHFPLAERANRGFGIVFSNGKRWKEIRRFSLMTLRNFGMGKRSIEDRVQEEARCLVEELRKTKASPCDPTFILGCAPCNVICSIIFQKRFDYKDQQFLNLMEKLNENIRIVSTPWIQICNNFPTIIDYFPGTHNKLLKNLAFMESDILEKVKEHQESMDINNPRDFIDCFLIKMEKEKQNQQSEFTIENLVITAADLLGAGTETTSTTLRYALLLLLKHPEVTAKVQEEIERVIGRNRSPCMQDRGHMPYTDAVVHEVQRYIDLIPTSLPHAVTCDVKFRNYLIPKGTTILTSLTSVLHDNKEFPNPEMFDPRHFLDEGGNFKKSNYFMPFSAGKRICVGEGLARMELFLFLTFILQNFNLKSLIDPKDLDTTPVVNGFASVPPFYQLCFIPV
Caspase-3 (Homo sapiens), sequence (P42574 whole entry, looked up): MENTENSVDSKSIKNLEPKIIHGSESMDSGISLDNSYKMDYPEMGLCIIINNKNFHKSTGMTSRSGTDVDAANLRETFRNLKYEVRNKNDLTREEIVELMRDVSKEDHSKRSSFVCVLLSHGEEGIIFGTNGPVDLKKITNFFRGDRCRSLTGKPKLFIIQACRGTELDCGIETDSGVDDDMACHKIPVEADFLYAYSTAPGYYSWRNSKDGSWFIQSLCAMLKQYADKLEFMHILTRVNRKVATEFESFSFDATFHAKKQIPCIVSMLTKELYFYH
Cytochrome P450 3A7 (Homo sapiens), sequence (P24462 whole entry, looked up): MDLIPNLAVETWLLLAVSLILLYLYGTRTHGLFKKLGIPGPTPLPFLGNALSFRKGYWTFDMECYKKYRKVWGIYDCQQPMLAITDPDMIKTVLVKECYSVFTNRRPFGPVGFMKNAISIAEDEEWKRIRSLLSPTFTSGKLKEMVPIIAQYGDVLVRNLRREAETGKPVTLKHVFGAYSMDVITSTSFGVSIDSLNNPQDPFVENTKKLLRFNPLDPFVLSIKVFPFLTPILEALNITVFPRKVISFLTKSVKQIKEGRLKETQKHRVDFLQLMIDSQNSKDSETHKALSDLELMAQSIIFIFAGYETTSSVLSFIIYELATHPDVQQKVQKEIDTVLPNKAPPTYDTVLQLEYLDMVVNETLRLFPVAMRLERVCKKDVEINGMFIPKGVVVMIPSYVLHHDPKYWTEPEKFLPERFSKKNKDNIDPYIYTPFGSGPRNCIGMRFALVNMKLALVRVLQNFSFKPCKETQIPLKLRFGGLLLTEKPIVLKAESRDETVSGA
Cytochrome P450 3A4 (Homo sapiens), sequence (P08684 whole entry, looked up): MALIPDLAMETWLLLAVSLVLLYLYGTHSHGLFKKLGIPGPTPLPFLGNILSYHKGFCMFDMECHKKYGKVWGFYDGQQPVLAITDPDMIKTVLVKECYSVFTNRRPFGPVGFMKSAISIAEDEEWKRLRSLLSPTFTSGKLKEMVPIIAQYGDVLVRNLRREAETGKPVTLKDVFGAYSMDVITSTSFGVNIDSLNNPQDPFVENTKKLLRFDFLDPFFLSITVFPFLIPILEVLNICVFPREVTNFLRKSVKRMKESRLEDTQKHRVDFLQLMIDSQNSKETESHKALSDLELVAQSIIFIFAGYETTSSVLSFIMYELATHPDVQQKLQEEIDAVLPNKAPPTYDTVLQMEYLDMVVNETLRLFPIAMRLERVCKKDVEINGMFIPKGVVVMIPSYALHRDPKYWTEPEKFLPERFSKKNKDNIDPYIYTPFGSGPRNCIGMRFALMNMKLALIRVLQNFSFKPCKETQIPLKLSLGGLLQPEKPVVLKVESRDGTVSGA

The term AC50 denotes the concentration giving half of the maximal activity seen. On to `CON=C(C(=O)OC)c1ccccc1CON=C(C)c1cccc(C(F)(F)F)c1`, for which the compound was classed as inactive in [1], in test [2], in [3], in test [4], in test [5] and in test [6]. Besides, the outcome in [7], in test [8], in test [10], in test [12], in [13] and in test [14] was inactive. Besides, the outcome in [15] and in test [18] was inactive. Also, the AC50 in [9] is 25.4 µM (active); in test [11], 13.1 µM (active); in [16], 19.5 µM (active); in [17], 50 µM (active).
Take `CC(=NC#N)N(C)Cc1ccc(Cl)nc1`: the outcome in test [1], in [2], in [3], in [4], in [5] and in test [7] was inactive. Also, the compound was classed as inactive in [9], in test [10], in [12], in test [13], in [14] and in [15]. For the same compound, the call in test [17] and in test [18] was inactive. For the same compound, the AC50 in [6], in [8], in test [11] and in [16] was 50 µM (active) each time.
Consider `CCC(=NOC/C=C/Cl)C1=C(O)CC(C2CCOCC2)CC1=O` (stereo not given), for which the compound was classed as inactive in test [1], in test [2], in test [3], in [4], in test [5] and in [6]. Moreover, the outcome in test [7], in test [8], in [9], in test [10], in test [11] and in test [12] was inactive. The call in [13], in test [14], in test [15], in [16], in [17] and in [19] was inactive. Besides, in [18], the call was inactive.
